The target in experiment [1] is Cytochrome P450 3A4 (Homo sapiens) (UniProt P08684). The experiment in a line: qHTS Assay for Inhibitors and Substrates of Cytochrome P450 3A4 (AID 884). Note: potency is the fitted concentration of half-maximal effect; nearly all actives have a fitted effect of over 50% in size. The essentials: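 20 nM human CYP3A4 with 25 uM Luciferin-PPXE (at KM) in 200 mM KPO4, preincubated 10 min with compound; NADPH regeneration started a 60 min RT reaction. Luciferin detected by luminescence, normalized to 57 uM ketoconazole as full inhibition.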

Experiment [2] shares this target. Nature of the experiment: qHTS Assay for Activators of Cytochrome P450 3A4 (AID 885). Note: nearly all actives have a fitted effect of over 65% in size. The essentials: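 Human CYP3A4 (20 nM) with Luciferin-PPXE at 25 uM (its KM) in 200 mM KPO4; 10 min compound preincubation, then NADPH regeneration and 60 min reaction at RT. Luciferin read by luminescence; normalized to 57 uM ketoconazole full inhibition.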
The test system of experiment [3] is Zika virus NS2B-NS3 protease. The experiment in a line: Primary screen GU AMC qHTS for Zika virus inhibitors (AID 1347154).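 Note: 0% = no-inhibitor control and -100% = no-enzyme control; nearly all actives have a fitted effect of over 70% in size.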 The essentials: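 Unlinked Zika NS2B hydrophilic domain/NS3 protease domain noncovalent complex (25 nM final) in 10 mM Tris-HCl pH 8.0, 0.01% Tween 20, with AMC peptide substrate. Fluorescence (ex 340, em 450 nm) change over 15 min, room temperature; percent inhibition fitted to 4-parameter Hill equation.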

Experiment [4] concerns the target Lysosomal acid glucosylceramidase (Homo sapiens) (UniProt P04062). Nature of the experiment: Glucocerebrosidase-p2 (AID 348; in the data active = potency below about 10 µM; note: potency is the fitted concentration of half-maximal effect). Particulars: purified GBA, blue fluorogenic substrate, 40 min. The essentials:
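Compounds titrated from 0.6 nM upwards against 0.2 nM enzyme in pH 5.9 citric acid/KH2PO4, taurocholate, tween-20; blue fluorogenic substrate 80 uM, 40 min room temperature, stopped and read Ex 365/Em 440 for AC50.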

Experiment [5] in a line: AP1 Signaling Pathway (AID 357; active = well fitted curve in either direction with a large enough effect, not every such curve was filed as active;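 note: ME-180 reporter cells stimulated with EGF at its EC50 level; % is set by controls: 0 for no effect and ±100 for the full control effect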). As to conditions: ME-180 (cervical carcinoma) AP-1-bla reporter, EGF-induced, beta-lactamase ratio, 5 h; at 7.69 µM (top of the series). A digest of the protocol:
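Titration-series screen for positive or negative modulators of EC50 EGF-induced signaling in ME-180 cells carrying an AP-1-driven beta-lactamase reporter. After 5 hours at 37 degrees Celsius, CCF4 460nm/530nm emission ratio gave %Activity; AC50 values derived.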

Experiment [6] has as its target Cytochrome P450 1A2 (Homo sapiens) (UniProt P05177). Nature of the experiment: p450-cyp1a2 (AID 410; calls by dose curve). A digest of the protocol: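 Inhibition was calculated relative to 57 uM furafylline (full inhibition). The reaction used human CYP1A2 at 20nM with Luciferin-ME at its Km, 100uM, driven by an NADPH-regenerating system for 60 min at room temperature.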
Experiment [7] is described as follows: NFAT Signaling Pathway (AID 444; active = well fitted curve in either direction with a large enough effect, not every such curve was filed as active;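 note: carbachol stimulus at about its EC50 of 1 µM final; % is set by controls: 0 for no effect and ±100 for the full control effect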). As to conditions: Jurkat NFAT-bla M1, carbachol, beta-lactamase ratio, 5 h; at 7.69 µM (top of the series). The essentials:
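Jurkat cells carrying an NFAT-driven β-lactamase reporter and co-transfected muscarinic M1 receptor were treated with compound plus carbachol (1 uM final, an EC50 level) for 5 h at 37 °C. CCF4 loading followed for 1 h at RT; 460/530 nm ratio gave %activity.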

The target in experiment [8] is Glucocorticoid receptor (Homo sapiens) (UniProt P04150). Nature of the experiment: GR-GFP Redistribution (AID 450;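 active = compounds whose dose series gives a full or clear partial fitted curve of increased nuclear translocation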; note: potency is the fitted concentration of half-maximal effect). As to conditions: U2OS GR-GFP nuclear translocation, laser cytometry, 2 h.
For experiment [9] the target is unchanged. The experiment in a line: GR-EFC Redistribution (AID 451; calls by dose curve; note: potency is the fitted concentration of half-maximal effect). Particulars: CHO-K1 GR-EFC translocation, beta-gal luminescence, 2 h. The essentials:
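CHO-K1 cells stably expressing nuclear-localized β-gal enzyme acceptor and GR fused C-terminally to the enzyme donor fragment; ligand-driven nuclear translocation restores β-gal by complementation. Compounds titrated up to 46 uM final, 2 h at 37 °C; luminescence read.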

In experiment [10] the target is 3',5'-cyclic-AMP phosphodiesterase 4B (Homo sapiens) (UniProt Q07343). Nature of the experiment: qHTS Assay for Inhibitors of PDE-IV (AID 607; active = well fitted activation curve with a large enough effect in the main read-out, with a control signal flat, not every such curve was filed as active; note: % of control where 0% means no effect). A digest of the protocol: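 HEK293 ACTOne cells with CNG channel (1000/well), endogenous PDE4; membrane potential dye, compounds up to 22.9 uM final. Fluorescence Ex 535/Em 590; RO 20-1724 (100 uM final) as reference.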
A short description of experiment [11]: Confirmatory screen GU Rhodamine qHTS for Zika virus inhibitors qHTS (AID 1347157). Note: potency is the fitted concentration of half-maximal effect; nearly all actives have a fitted effect of over 70% in size. The essentials: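 Unlinked NS2B/NS3, 25 nM; Rhod110 peptide, 1.5 microM; compounds, up to 114 microM. Reaction run 15 min at RT in 10 mM Tris-HCl pH 8.0, 0.01% Tween 20; kinetic fluorescence change fitted with a 4-parameter Hill model.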
Experiment [12] can be described thus: ZIKV-mCherry secondary qHTS for Zika virus inhibitors (AID 1347158). Note: top concentration of the series differs between compounds. The essentials:
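After overnight seeding at 37 °C, Vero cells receive compound and then ZIKV-mCherry (MOI 1). Following 48-72 h infection, cells are fixed, counterstained with Hoechst, and imaged; percent infected cells is derived from an mCherry intensity cut-off of 450 RFU.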

The nature of experiment [13]: Confirmatory screen NINDS Rhodamine qHTS for Zika virus inhibitors (AID 1347161). Note: potency is the fitted concentration of half-maximal effect; nearly all actives have a fitted effect of over 60% in size. A digest of the protocol:
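Rhodamine110-peptide cleavage (1.5 µM substrate) by 25 nM linked NS2B-NS3 enzyme at pH 8.0 (Tris, Tween 20), after 15 min RT preincubation with compounds; 15-min fluorescence change normalized to controls and Hill-fitted.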

Experiment [14] has as its system Zika virus NS2B-NS3 protease (linked). Nature of the experiment: 384 well plate NINDS AMC confirmatory qHTS for Zika virus inhibitors (AID 1347163). Note: potency is the fitted concentration of half-maximal effect; nearly all actives have a fitted effect of over 50% in size. The essentials:
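Linked protease 5/30/60 nM final; cpds up to 1 mM final, ~15 min preinc. Substrate Ac-VKTGKR-AMC 30 microM final. RT, dark, 25 min; FI ex 355/em 460; normalized to no-enzyme/no-inhibitor ctrls.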

Experiment [15] can be described thus: Confirmation and Secondary Assay for Modulators of Hemoglobin Beta Chain Splicing at IVS2 654 locus (AID 910). Note: % of control where 0% means no effect. The essentials:
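HeLa cells stably carrying EGFP interrupted by mutant beta-globin IVS2-654 intron (CMV-driven) were treated with compound for 2 days at 37C; corrected splicing was scored as total peak GFP intensity per well (488 nm excitation, 500-520 nm emission).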

Experiment [16] can be described thus: Confirmation and Secondary Assay for Modulators of Hemoglobin Beta Chain Splicing at IVS2 705 locus (AID 930).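 Note: HeLa cells stably expressing the EGFP-705 splicing reporter; GFP fluorescence per well restored by corrected splicing of the IVS2-705 intron in EGFP; % of control where 0% means no effect.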 The essentials:
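HeLa cells stably carrying EGFP interrupted by mutant beta-globin intron 2 (IVS2-705) treated 2 days at 37C with compound; 500 nM antisense PNA as control. Correct splicing read as total peak GFP intensity per well by laser-scanning cytometry.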

Experiment [17] is described as follows: qHTS Assay for Lipid Storage Modulators (AID 1519; calls by dose curve; for activity change, negative = inhibition: % is set by controls: 0 for no effect and ±100 for the full control effect). As to conditions: Drosophila S3 cells, BODIPY lipid droplet/cell ratio, laser cytometry, cells loaded with oleic acid. A digest of the protocol: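 Cells seeded at 5,000 per well were treated with compounds over a concentration series and loaded with oleic acid (400 uM, as added). Lipid droplet fluorescence (488 nm excitation, 500-530 nm channel) was read by laser-scanning cytometry and normalized to 20 uM Triacsin C.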

Experiment [18] addresses Ubiquitin carboxyl-terminal hydrolase 1 (Homo sapiens) (UniProt O94782). Nature of the experiment: Inhibitors of USP1/UAF1: Pilot qHTS (AID 504865). Note: potency is the fitted concentration of half-maximal effect; nearly all actives have a fitted effect of over 35% in size. The essentials:
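Kinetic fluorescence assay: 1nM USP1/UAF1, 15 min compound preincubation, then 150nM Ub-Rho; 480/540 nm.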

Experiment [19] has as its system Zika virus NS2B-NS3 protease (linked construct). Nature of the experiment: 384 well plate NINDS Rhodamine confirmatory qHTS for Zika virus inhibitors (AID 1347164).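 For activity change, negative = inhibition: top concentration of the series differs between compounds; plate controls were no-inhibitor control for no effect and no-enzyme control for full effect.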 Note: nearly all actives have a fitted effect of over 65% in size. Note: potency is the fitted concentration of half-maximal effect. A digest of the protocol: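 Compounds are incubated about 15 minutes with linked protease (5, 30 or 60 nM final). Rhodamine 110-tagged Ac-LKRR substrate (10 microM final) is added and fluorescence measured after 25 minutes.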

In experiment [20] the target is Cytochrome P450 2D6 (Homo sapiens) (UniProt P10635). The experiment in a line: Cytochrome P450 family 2 subfamily D member 6 (CYP2D6) small molecule antagonists: luciferase biochemical (cell-free) qHTS assay (AID 1645840; active = well fitted curve in the direction sought with a large enough effect in the repeat runs; an effect the other way counts as inactive or inconclusive; note: potency is the fitted concentration of half-maximal effect; nearly all actives have a fitted effect of over 55% in size). The essentials:
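P450-Glo luminescent screen: recombinant CYP2D6 enzyme–proluciferin substrate mix preincubated with compound 10 min at room temperature, then NADPH regeneration added for 1 h at room temperature. Detection reagent added for 20 min; luciferin light read as relative luminescence units.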

Experiment [21] deals with Cytochrome P450 2C9 (Homo sapiens) (UniProt P11712). Nature of the experiment: Cytochrome P450 family 2 subfamily C member 9 (CYP2C9) small molecule antagonists: luciferase biochemical (cell-free) qHTS assay (AID 1645842; active = well fitted curve in the direction sought with a large enough effect in the repeat runs; an effect the other way counts as inactive or inconclusive; note: potency is the fitted concentration of half-maximal effect; nearly all actives have a fitted effect of over 55% in size). A digest of the protocol: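 Luminescence, after 20 min with luciferin detection reagent, reflected CYP2C9 turnover during a 1 h NADPH-driven reaction at 37C. Enzyme-substrate mix contained 0.4% bovine serum albumin and was preincubated with compound 10 min at room temperature.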

The nature of experiment [22]: Tertiary RLuc qRT-PCR qHTS assay for Zika virus inhibitors (AID 1347169). Note: top concentration of the series differs between compounds; % is set by controls: 0 for no effect and ±100 for the full control effect; nearly all actives have a fitted effect of over 55% in size. A digest of the protocol: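 Orthogonal cell-based infection assay using recombinant ZIKV-RLuc (Cambodian) in Vero cells; compound added prior to virus at MOI 1-2. Incubation lasts 48-72 hrs at 37 degrees C before live-cell Renilla substrate is added and luminescence measured.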

Results filed as inconclusive are left out. Activity calls are given as the source filed them. Unless noted, calls come from the whole dose curve; as a rule, active = well fitted curve in the direction sought with a large enough effect; inconclusive = small, poorly fitted or top-dose-only effect, or another doubt; inactive = no such curve, though single readings can be large; an effect the other way counts as inactive or inconclusive.

Chain of Cytochrome P450 3A4 (Homo sapiens) (P08684 whole entry, looked up): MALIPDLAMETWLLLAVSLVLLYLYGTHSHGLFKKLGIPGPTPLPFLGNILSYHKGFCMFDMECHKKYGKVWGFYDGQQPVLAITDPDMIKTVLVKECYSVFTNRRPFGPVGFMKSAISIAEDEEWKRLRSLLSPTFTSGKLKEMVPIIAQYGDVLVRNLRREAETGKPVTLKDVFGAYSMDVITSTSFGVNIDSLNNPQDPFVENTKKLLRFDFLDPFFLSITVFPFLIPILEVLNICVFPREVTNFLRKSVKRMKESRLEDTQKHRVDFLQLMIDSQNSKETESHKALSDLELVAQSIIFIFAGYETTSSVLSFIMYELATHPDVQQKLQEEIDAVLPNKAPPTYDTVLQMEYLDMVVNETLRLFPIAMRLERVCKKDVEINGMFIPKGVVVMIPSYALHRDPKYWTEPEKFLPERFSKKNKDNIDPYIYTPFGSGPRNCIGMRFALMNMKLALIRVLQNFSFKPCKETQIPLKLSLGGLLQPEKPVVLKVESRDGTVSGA
Chain of Glucocorticoid receptor (Homo sapiens) (P04150 whole entry, looked up): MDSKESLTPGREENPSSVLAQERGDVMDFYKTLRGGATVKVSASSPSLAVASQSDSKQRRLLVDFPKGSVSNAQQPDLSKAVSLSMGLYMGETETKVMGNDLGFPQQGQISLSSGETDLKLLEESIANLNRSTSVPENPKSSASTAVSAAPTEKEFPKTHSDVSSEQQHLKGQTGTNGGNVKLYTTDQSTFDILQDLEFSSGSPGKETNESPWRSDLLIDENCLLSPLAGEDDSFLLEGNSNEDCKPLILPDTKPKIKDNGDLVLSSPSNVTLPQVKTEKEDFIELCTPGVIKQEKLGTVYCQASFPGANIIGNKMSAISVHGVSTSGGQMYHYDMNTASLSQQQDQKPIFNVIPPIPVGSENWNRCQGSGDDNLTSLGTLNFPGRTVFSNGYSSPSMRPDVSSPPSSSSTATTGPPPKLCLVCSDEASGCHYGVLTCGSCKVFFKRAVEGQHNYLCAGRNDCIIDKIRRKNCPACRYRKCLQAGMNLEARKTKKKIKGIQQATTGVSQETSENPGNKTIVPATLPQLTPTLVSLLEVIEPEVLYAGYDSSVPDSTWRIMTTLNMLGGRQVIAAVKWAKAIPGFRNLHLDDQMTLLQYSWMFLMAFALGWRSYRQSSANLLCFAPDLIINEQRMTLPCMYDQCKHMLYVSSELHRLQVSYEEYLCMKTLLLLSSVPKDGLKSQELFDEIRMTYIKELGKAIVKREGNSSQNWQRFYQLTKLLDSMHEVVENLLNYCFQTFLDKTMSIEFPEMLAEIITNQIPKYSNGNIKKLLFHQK
Chain of Cytochrome P450 2C9 (Homo sapiens) (P11712 whole entry, looked up): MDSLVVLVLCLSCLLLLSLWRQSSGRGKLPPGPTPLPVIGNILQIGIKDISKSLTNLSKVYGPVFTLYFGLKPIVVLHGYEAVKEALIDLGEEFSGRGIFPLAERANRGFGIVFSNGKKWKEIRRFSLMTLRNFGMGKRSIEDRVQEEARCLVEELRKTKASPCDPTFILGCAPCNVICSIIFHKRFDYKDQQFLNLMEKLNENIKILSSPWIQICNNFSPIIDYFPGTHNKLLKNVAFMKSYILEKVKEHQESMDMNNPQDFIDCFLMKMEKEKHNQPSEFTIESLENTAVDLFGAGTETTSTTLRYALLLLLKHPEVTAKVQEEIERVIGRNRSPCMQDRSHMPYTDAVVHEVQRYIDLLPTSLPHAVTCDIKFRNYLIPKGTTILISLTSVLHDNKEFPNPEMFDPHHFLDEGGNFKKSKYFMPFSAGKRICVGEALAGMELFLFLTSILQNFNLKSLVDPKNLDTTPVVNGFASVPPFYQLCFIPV
Chain of Lysosomal acid glucosylceramidase (Homo sapiens) (P04062 whole entry, looked up): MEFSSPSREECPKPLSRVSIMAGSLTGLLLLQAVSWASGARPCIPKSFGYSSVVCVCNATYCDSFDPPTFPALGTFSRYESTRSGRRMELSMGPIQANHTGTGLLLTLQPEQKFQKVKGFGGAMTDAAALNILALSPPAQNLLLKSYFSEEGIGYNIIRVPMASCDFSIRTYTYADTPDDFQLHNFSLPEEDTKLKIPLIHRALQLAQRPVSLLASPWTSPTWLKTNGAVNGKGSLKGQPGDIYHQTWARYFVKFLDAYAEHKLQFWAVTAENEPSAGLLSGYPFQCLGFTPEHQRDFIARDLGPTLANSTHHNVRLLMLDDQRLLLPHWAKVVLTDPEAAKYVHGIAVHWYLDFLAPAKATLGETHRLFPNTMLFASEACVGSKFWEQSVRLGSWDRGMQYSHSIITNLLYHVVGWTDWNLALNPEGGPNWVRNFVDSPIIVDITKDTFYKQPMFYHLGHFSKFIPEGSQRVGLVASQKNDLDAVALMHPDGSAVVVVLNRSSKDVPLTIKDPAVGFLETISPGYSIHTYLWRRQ
Chain of Cytochrome P450 1A2 (Homo sapiens) (P05177 whole entry, looked up): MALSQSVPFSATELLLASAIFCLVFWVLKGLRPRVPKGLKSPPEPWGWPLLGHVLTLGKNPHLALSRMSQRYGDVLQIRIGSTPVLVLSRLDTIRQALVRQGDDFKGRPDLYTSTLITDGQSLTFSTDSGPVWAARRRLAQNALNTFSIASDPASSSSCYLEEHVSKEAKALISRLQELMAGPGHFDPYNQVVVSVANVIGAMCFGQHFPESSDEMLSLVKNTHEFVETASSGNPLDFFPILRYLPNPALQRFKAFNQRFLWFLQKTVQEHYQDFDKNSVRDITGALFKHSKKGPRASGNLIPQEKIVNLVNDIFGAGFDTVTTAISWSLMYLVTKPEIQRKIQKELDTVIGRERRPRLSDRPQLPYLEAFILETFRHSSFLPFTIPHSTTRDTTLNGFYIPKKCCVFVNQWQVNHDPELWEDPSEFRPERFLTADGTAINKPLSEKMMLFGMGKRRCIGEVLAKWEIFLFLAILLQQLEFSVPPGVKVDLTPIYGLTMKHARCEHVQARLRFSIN
Chain of Cytochrome P450 2D6 (Homo sapiens) (P10635 whole entry, looked up): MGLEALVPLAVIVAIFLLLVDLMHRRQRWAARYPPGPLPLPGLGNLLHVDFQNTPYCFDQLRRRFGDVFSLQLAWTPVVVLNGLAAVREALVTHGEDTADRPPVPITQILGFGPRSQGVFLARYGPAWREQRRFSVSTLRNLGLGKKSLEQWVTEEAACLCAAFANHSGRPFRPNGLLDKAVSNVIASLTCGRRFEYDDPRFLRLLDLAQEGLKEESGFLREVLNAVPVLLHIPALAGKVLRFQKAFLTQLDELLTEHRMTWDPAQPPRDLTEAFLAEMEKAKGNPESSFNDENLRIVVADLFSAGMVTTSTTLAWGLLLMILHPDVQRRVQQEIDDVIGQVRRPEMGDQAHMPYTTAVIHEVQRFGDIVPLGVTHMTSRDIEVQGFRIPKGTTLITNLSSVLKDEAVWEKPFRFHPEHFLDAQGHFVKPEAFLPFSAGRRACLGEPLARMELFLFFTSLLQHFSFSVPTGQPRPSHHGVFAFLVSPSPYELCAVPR
Chain of 3',5'-cyclic-AMP phosphodiesterase 4B (Homo sapiens) (Q07343 whole entry, looked up): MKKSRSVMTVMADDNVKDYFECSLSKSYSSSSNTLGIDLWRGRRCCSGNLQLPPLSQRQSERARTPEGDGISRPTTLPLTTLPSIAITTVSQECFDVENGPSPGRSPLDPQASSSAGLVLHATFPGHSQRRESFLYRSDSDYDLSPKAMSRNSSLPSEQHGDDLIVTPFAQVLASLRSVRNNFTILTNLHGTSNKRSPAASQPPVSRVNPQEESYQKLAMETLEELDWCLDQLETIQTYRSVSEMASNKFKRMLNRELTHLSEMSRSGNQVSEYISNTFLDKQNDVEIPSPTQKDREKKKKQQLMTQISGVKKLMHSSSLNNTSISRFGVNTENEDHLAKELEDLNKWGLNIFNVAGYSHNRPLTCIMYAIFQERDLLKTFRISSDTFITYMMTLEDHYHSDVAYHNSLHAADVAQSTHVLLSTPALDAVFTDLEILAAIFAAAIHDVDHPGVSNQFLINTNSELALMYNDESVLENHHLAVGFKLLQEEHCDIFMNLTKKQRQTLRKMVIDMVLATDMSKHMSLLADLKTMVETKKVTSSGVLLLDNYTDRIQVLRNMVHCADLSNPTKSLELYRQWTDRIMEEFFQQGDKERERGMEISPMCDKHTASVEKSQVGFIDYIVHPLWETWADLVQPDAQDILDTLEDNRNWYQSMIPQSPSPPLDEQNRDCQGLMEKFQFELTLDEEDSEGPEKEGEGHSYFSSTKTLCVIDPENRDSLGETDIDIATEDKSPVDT
Chain of Ubiquitin carboxyl-terminal hydrolase 1 (Homo sapiens) (O94782 whole entry, looked up): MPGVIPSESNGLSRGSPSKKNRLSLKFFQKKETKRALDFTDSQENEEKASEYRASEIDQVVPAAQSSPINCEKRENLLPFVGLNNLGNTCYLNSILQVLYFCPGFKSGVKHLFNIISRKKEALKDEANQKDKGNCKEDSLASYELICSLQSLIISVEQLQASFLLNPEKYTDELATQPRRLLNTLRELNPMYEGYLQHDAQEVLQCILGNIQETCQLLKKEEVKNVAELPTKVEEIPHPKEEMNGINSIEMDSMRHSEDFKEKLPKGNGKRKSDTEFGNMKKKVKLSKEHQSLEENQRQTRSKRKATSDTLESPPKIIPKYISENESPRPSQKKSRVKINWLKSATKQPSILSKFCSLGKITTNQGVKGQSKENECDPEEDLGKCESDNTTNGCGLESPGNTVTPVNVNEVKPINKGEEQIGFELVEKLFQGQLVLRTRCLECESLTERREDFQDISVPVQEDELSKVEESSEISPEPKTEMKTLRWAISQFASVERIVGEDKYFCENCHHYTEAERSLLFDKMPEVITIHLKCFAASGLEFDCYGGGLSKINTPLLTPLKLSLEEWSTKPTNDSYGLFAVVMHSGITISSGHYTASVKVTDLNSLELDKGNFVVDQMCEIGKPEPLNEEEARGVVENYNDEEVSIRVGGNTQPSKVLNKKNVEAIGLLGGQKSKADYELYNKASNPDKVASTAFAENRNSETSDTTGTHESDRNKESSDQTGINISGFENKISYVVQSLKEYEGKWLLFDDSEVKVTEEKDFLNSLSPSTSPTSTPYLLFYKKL

For the molecule `O=C1c2ccccc2C(Cc2ccnc(F)c2)(Cc2ccnc(F)c2)c2ccccc21`, in experiment [1], the Potency was 15.8 µM (active). Besides, the Potency entry in experiment [2] and in [3] was “inactive” throughout.
As for `O=C(O)c1c(Br)c(Br)c(Br)c(Br)c1C1c2ccc(O)cc2Oc2cc(O)ccc21`, the Potency in experiment [4] is 7.36 µM (active); in experiment [8], > 46 µM (inactive); in experiment [9] it was > 9.22 µM (inactive); in experiment [11] it was 12.6 µM (active); in [13], 0.891 µM (active); in experiment [14] it was 14.1 µM (active). The activity change, negative = inhibition in [5] is -20.1% (inactive); in experiment [6] it was -6.8% [at 2.29 µM] (inactive); in experiment [7], -6.47% (inactive). Besides, the Potency result in [10] and in [12] was “inactive” in each case. Further, in experiment [2], the activity change, positive = activation is -36% [at 11.4 µM] (inactive).
`O=C1c2ccc(O)c(O)c2C(=O)c2c(O)ccc(O)c21`: the call in [15] and in experiment [16] was inactive. For the same molecule, in experiment [17] (at 57.5 µM (top of the series)), the activity change, negative = inhibition was 6.47% (inactive). In addition, the values for the max response in [17] (measured here: cell count channel max response) and in [17] (measured here: lipid channel max response) were -10.7% and -3.59%, respectively. Besides, the Potency was 79.4 µM (active) in [18]; 12.6 µM (active) in [11]; 5.62 µM (active) in [13]; 31.6 µM (active) in [14]; 21.3 µM (active) in [20]; 19 µM (active) in experiment [21]. In addition, the Potency entry in [12] and in experiment [19] was “inactive” each time.
`COC(=O)c1ccc([C@H]2Nc3ccc(S(=O)(=O)Nc4cccc(C)c4)cc3[C@H]3C=CC[C@H]32)cc1`: the Potency in experiment [11] is 25.1 µM (active); in [13], 25.1 µM (active); in [14] it was 141 µM (active); in experiment [19] it was 158 µM (active). Moreover, the Potency result in [12] and in experiment [22] was “inactive” each time.

Source of the values: PubChem BioAssay (NCATS).
